This assay can be described thus: NCI Yeast Anticancer Drug Screen. Data for the wt2 strain (AID 169).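 Also: 0% = growth of vehicle-treated yeast cultures.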 As to conditions: S. cerevisiae wt2 strain growth inhibition, active compounds read high. How it is done: Growth inhibition of yeast strains with defined genetic alterations is measured as a screen for potential anti-cancer activity. Selected strains with alterations in DNA damage repair or cell cycle control were exposed to compounds and growth inhibition was measured relative to vehicle treated controls. The strain used in this assay is wt2

Structures are written as SMILES. About 79,000 compounds went through this panel and 15% of them were active in at least one assay; those are over-represented in the sample as a whole. Values without a mark were called inactive. Calls of active or inactive are those of the source. Rule as the data show it: active = growth inhibition above about 70%; inactive = the rest.

In the case of `CN(C)CCNc1ccc2ncn3c4ccc(O)cc4c(=O)c1c23`, the growth inhibition is -8% (at 1.2 µM); -3% (at 3.7 µM); -2% (at 11.0 µM); -8% (at 33.0 µM); -11% (at 100.0 µM).

Turning to `CCN(CC)CCCNc1ccc([N+](=O)[O-])c2nc3ccc(OC)cc3c(NCCCN(CC)CC)c12`, the growth inhibition runs as follows: (at 1.2 µM) -2%; (at 3.7 µM) 0%; (at 11.0 µM) 1%; (at 33.0 µM) -1%; (at 100.0 µM) 0%.

Turning to `CC1CN(/N=C\c2ccc([N+](=O)[O-])o2)C(=O)O1` (stereo not given), the growth inhibition reads like this: (at 1.2 µM) -3%; (at 3.7 µM) 6%; (at 11.0 µM) -3%; (at 33.0 µM) -1%; (at 100.0 µM) 18%.

Take `CC1(C)CC(=O)C(C(=O)Nc2cccs2)=C(O)C1`: the growth inhibition (at 1.2 µM) is 4%; the growth inhibition (at 3.7 µM) was 14%; the growth inhibition (at 11.0 µM) is 17%; the growth inhibition (at 33.0 µM) is 60%; the growth inhibition (at 100.0 µM) was 99% (active).

For the compound `O=C(CCSC1=NCCCN1)c1ccc(F)cc1`, the growth inhibition was -12% (at 1.2 µM); -13% (at 3.7 µM); -5% (at 11.0 µM); 34% (at 33.0 µM); 99% (active) (at 100.0 µM).

`Fc1ccc(Nc2ccc3ccccc3c2)cc1`: the growth inhibition (at 1.2 µM) is -1%; the growth inhibition (at 3.7 µM) was 8%; the growth inhibition (at 11.0 µM) was -1%; the growth inhibition (at 33.0 µM) is 44%; the growth inhibition (at 100.0 µM) was 91% (active).

On to `CCCCN(CCC#N)c1ccc(/C=C/c2ccnc3ccccc23)cc1`, for which the growth inhibition runs as follows: (at 1.2 µM) -9%; (at 3.7 µM) -12%; (at 11.0 µM) -1%; (at 33.0 µM) 69%; (at 100.0 µM) 83% (active).

`CN(C)N=Nc1ccc(N(C)C)cc1`: the growth inhibition reads like this: (at 1.2 µM) -1%; (at 3.7 µM) -1%; (at 11.0 µM) 0%; (at 33.0 µM) 2%; (at 100.0 µM) 13%.

Values taken from PubChem BioAssay (NCI).
